# According to PubChem BioAssay (Tox21):
# Calls of active or inactive are those of the source. The call rests on the fitted dose curve; in most records, active means well fitted curve in the direction sought with a large enough effect in the repeat runs; inconclusive means weak or mixed curves; inactive means flat fitted curve, though single readings scatter.
# Assay: qHTS assay to test for compound auto fluorescence at 535 nm (green) in HepG2 cell free culture (AID 720686)
# Settings: Cell-free medium, green autofluorescence 485/535 nm; series mostly up to 91.3 µM; fluorescence, % of fluorescein control: at the top concentration
# On the % scale 0 is the no-effect control and ±100 the full control effect.
Structure (SMILES),"fluorescence, % of fluorescein control",outcome
C=C(C)[C@@H]1CC=C(C)CC1,0.0914% (inactive),–
COS(=O)(=O)O,0.0448% (inactive),–
O=NN(CCCl)C(=O)NC1CCCCC1,0.0246% [at 46 µM] (inactive),–
CCCCCCCCCCCCCBr,0.0211% (inactive),–
CC1(C)[C@H]2CC[C@](C)(C2)[C@H]1O,0.0693% [at 95.7 µM] (inactive),–
C[C@H]1[C@@H](c2ccccc2)NC(=O)N1C,-0.014% (inactive),–
O=S(=O)(O)c1ccc2c(N=Nc3ccc(S(=O)(=O)O)c4ccccc34)c(O)c(S(=O)(=O)O)cc2c1,–,inactive
CCO[Si](CC)(OCC)OCC,-0.0142% (inactive),–
C[C@@H](O)C(=O)O,0.0452% [at 95.7 µM] (inactive),–
O=C(O)CONC(=O)c1ccccc1,-0.01% (inactive),–
O=C=NCC1CCCC(CN=C=O)C1 (centres undefined),-0.0344% (inactive),–
O=C(O)[C@H](O)c1ccccc1,-0.0056% [at 46 µM] (inactive),–
c1ccc2c(CC3=NCCN3)cccc2c1,–,inactive
CN1CCOC(c2ccccc2)c2ccccc2C1 (centres undefined),0.0063% [at 18.6 µM] (inactive),–
CC(C)OC(=O)OCOP(=O)(CO[C@H](C)Cn1cnc2c(N)ncnc21)OCOC(=O)OC(C)C,–,inactive
C=CC(=O)CCCCC,0.0478% [at 95.7 µM] (inactive),–
COC(=O)c1cccc(Cl)c1,-0.184% (inactive),–

Structure (SMILES),"fluorescence, % of fluorescein control",outcome
Cn1nnc2c(C(N)=O)ncn2c1=O,0.0137% [at 46 µM] (inactive),–
N#Cc1cscn1,0.0332% (inactive),–
Cn1c(=O)c2c(ncn2CCO)n(C)c1=O,-0.0135% [at 46 µM] (inactive),–
NCc1ccc(S(N)(=O)=O)cc1,0.0245% [at 18.6 µM] (inactive),–
CCCCCCC1(C)CCC(=O)O1 (centres undefined),-0.0057% (inactive),–
Cc1cc(-c2ccccc2)nnc1NCCN1CCOCC1,0.0128% [at 46 µM] (inactive),–
O=C(O)CSCC(=O)NC1CCSC1=O (centres undefined),0.032% [at 46 µM] (inactive),–
CC(C)(CO)C(O)C(=O)NCCCO (centres undefined),0.0101% (inactive),–
C=CC(=O)OCC1CCCO1 (centres undefined),0.012% (inactive),–
CCOc1cccc(N)c1,-0.0621% (inactive),–
CC(C)=CCC/C(C)=C/COC=O,0.054% (inactive),–
CO[Si](CCCn1c(=O)n(CCC[Si](OC)(OC)OC)c(=O)n(CCC[Si](OC)(OC)OC)c1=O)(OC)OC,-0.0001% (inactive),–
C[C@]12CCC(=O)C=C1CC[C@H]1[C@@H]3CC[C@](O)(C(=O)CO)[C@@]3(C)C[C@H](O)[C@@]12F,–,inactive
CC/C(C)=N\O[Si](C)(O/N=C(\C)CC)O/N=C(\C)CC,0.0939% [at 95.7 µM] (inactive),–
C=Cc1ccc(C(C)(C)C)cc1,-0.0078% (inactive),–
CC(C)[C@H]1CC[C@H](C)C[C@@H]1O,-0.0161% [at 95.7 µM] (inactive),–
CC(=O)C(C)O (centres undefined),-0.0187% (inactive),–
